According to the supplement of paper PMC13380429:

Tested on: Vero E6 infected with SARS-CoV-2
Assay: inhibition of SARS-CoV-2 cytopathic effect; higher = more antiviral protection, active = above 15
Settings: 8.33 nM; 48 h

Q: With `CCOC(=O)NNc1ccc(N(CC)CC(C)O)nn1` (stereo not given) [cadralazine] as the molecule, how does the “inhibition of SARS-CoV-2 cytopathic effect” value (from here on “inhibition”) read?
A: Its value is -0.3% (inactive).

Q: For `Cn1cc(-c2ccc3nnc(Sc4ccc5ncccc5c4)n3n2)cn1`, which “inhibition” value is on record?
A: The value was -0.33% (inactive).

Q: With `COc1ccccc1C(=O)Nc1cccc(NC(=O)c2cccc(C)c2)c1` as the molecule, how does the “inhibition” value read?
A: Its value is 2.12% (inactive).

Q: Which “inhibition” value does the source give for `CCO[C@@H](Cc1ccc(OCCc2ccc(OS(C)(=O)=O)cc2)cc1)C(=O)O` [tesaglitazar] here?
A: Its value is -3.5% (inactive).

Q: Which “inhibition” value does the source give for `CC1=C(/C=C/C(=C/C=C/C(C)=C/C(=O)O)c2ccc(C)cc2)C(C)(C)CCC1` here?
A: Its value is 2.92% (inactive).

Q: Which “inhibition” value does the source give for `CS(=O)(=O)n1cc2c(n1)CN([C@H]1CO[C@H](c3cc(F)ccc3F)[C@@H](N)C1)C2` [omarigliptin] here?
A: The value was 1.81% (inactive).

Q: `O=C(O)c1nn(Cc2ccc(Cl)cc2Cl)c2ccccc12` [lonidamine] was tested. Which “inhibition” value did it give?
A: The value was 0.67% (inactive).

Q: Which “inhibition” value does the source give for `Cc1nc(-c2ccc(OCC(C)C)c(C#N)c2)sc1C(=O)O` [febuxostat] here?
A: The value was -0.46% (inactive).

Q: Which “inhibition” value does the source give for `CCCC[C@H]1OC(=O)c2ccccc21` [butylphthalide] here?
A: Its value is -2.6% (inactive).

Q: `CCN(CC)CCCCNc1ncc2cc(-c3cc(OC)cc(OC)c3)c(NC(=O)NC(C)(C)C)nc2n1` was tested. Which “inhibition” value did it give?
A: The value was 1.53% (inactive).

Q: How did the “inhibition” value turn out when `C[C@H](Cc1ccc(O)c(O)c1)[C@@H](C)Cc1ccc(O)c(O)c1` [masoprocol] was run?
A: The value was 1.69% (inactive).

Q: For `CN=C(N)NCCC[C@H](N)C(=O)O` [L-monomethylarginine], which “inhibition” value is on record?
A: The value was -1.38% (inactive).

Q: Which “inhibition” value does the source give for `O=C(Oc1ccccc1)c1ccccc1O` [phenyl-salicylate] here?
A: The value was -2.22% (inactive).

Q: How did the “inhibition” value turn out when `Cc1nnc2ccc(-c3cccc(C(F)(F)F)c3)nn12` was run?
A: Its value is 3.68% (inactive).

Q: For `C=CC(=O)Nc1cccc(Nc2nc(Nc3ccc(N4CCN(C(C)=O)CC4)cc3OC)ncc2C(F)(F)F)c1` [rociletinib], which “inhibition” value is on record?
A: Its value is -1.67% (inactive).

Q: For `CC(C)[C@H](O)C(=O)N[C@@H](C)C(=O)N[C@@H]1C(=O)N(C)CCc2ccccc21` [semagacestat], which “inhibition” value is on record?
A: The value was 3.54% (inactive).

Same assay, conditions: 100 nM; 48 h

Q: For `Cc1c(C(=O)NN2CCOCC2)nn(-c2ccc(Cl)cc2Cl)c1-c1ccc(I)cc1`, which “inhibition” value is on record?
A: The value was 1.24% (inactive).

Q: How did the “inhibition” value turn out when `CN(C)CCn1cc(S(=O)(=O)c2cccc(F)c2)c2cccnc21` was run?
A: The value was 1.09% (inactive).

Q: `CCOC(=O)c1ccccc1OC(N)=O` [ethyl-2-(carbamoyloxy)benzoate] was tested. Which “inhibition” value did it give?
A: Its value is -4.5% (inactive).

Q: `O=C(O)Cc1sc(-c2ccccc2)nc1-c1ccc(Cl)cc1` [fentiazac] was tested. Which “inhibition” value did it give?
A: Its value is -1.78% (inactive).

Q: `O.O.O.O.O=C([O-])CC(O)(CC(=O)[O-])C(=O)[O-].[Li+].[Li+].[Li+]` [lithium-citrate] was tested. Which “inhibition” value did it give?
A: The value was -1.43% (inactive).

Q: With `COc1ccnc2[nH]cc(C(=O)C(=O)N3CCN(C(=O)c4ccccc4)C[C@H]3C)c12` as the molecule, how does the “inhibition” value read?
A: The value was -0.3% (inactive).

Q: With `Cc1cc(SCc2sc(-c3ccc(C(F)(F)F)c(F)c3)nc2C)ccc1OCC(=O)O` as the molecule, how does the “inhibition” value read?
A: The value was -2.76% (inactive).

Q: How did the “inhibition” value turn out when `CCC(=O)[C@@]1(C)[C@H](C)C[C@H]2[C@@H]3CCC4=CC(=O)C=C[C@]4(C)[C@H]3[C@@H](O)C[C@@]21C` [rimexolone] was run?
A: The value was -2.92% (inactive).

Q: How did the “inhibition” value turn out when `Cn1ccc2cc(NC(=O)Nc3cccnc3)ccc21` was run?
A: The value was 0.51% (inactive).

Q: With `C[S+](CC[C@H](N)C(=O)O)C[C@H]1O[C@@H](n2cnc3c(N)ncnc32)[C@H](O)[C@@H]1O` (stereo not given in full) [ademetionine] as the molecule, how does the “inhibition” value read?
A: The value was -2.58% (inactive).

Q: How did the “inhibition” value turn out when `CCN(CC)C(=O)[C@@]1(c2ccccc2)C[C@H]1CN` [milnacipran] was run?
A: Its value is -4.94% (inactive).

Q: Which “inhibition” value does the source give for `COc1cc2c(Oc3ccc(NC(=O)C4(C(=O)Nc5ccc(F)cc5)CC4)cc3F)ccnc2cc1OCCCN1CCOCC1` [foretinib] here?
A: Its value is 2.06% (inactive).

Q: With `O=c1sn(-c2cccc3ccccc23)c(=O)n1Cc1ccccc1` [tideglusib] as the molecule, how does the “inhibition” value read?
A: The value was -1.32% (inactive).

Q: For `CCC(=O)N1CCOc2c(cc(-c3ccc(OC)c(OC)c3)cc2OC[C@H]2CCCN(C)C2)C1`, which “inhibition” value is on record?
A: The value was 0.95% (inactive).

Q: How did the “inhibition” value turn out when `COCC1(CO)C(=O)C2CCN1CC2` (stereo not given) was run?
A: Its value is -0.44% (inactive).

Q: Which “inhibition” value does the source give for `C[C@@H]1CC[C@@]2(OC1)O[C@H]1C[C@H]3[C@@H]4CC=C5C[C@@H](O[C@@H]6O[C@H](CO)[C@@H](O[C@@H]7O[C@@H](C)[C@H](O)[C@@H](O)[C@H]7O)[C@H](O)[C@H]6O[C@@H]6O[C@@H](C)[C@H](O)[C@@H](O)[C@H]6O)CC[C@]5(C)[C@H]4CC[C@]3(C)[C@H]1[C@@H]2C` [dioscin] here?
A: The value was -2.63% (inactive).

Q: How did the “inhibition” value turn out when `CS(=O)(=O)c1cc(F)cc2c3c(n(Cc4ccc(Cl)cc4)c12)[C@@H](CC(=O)O)CC3` [laropiprant] was run?
A: The value was -0.36% (inactive).

Q: With `CCC(=O)NS(=O)(=O)c1ccc(-c2c(-c3ccccc3)noc2C)cc1` [parecoxib] as the molecule, how does the “inhibition” value read?
A: The value was 1.66% (inactive).

Q: How did the “inhibition” value turn out when `C[C@H](CCC(=O)O)[C@H]1CC[C@H]2[C@@H]3CC[C@@H]4C[C@H](O)CC[C@]4(C)[C@H]3CC[C@]12C` [lithocholic-acid] was run?
A: The value was -0.13% (inactive).

Q: How did the “inhibition” value turn out when `CCOc1cn(-c2ccc(F)cc2C)nc1C(=O)Nc1ccc(Oc2ccnc3cc(OC)c(OC)cc23)c(F)c1` was run?
A: Its value is -1.89% (inactive).

Q: With `CCC(C/C=C/c1ccccc1)(c1ccccc1)N(C)CC1CC1` (stereo not given) [igmesine] as the molecule, how does the “inhibition” value read?
A: Its value is -2.22% (inactive).

Q: With `c1ccc2c(c1)[I+]c1ccccc1-2` [diphenyleneiodonium] as the molecule, how does the “inhibition” value read?
A: Its value is -0.64% (inactive).

Q: For `Cc1c(C(=O)N2CCOc3ccc(-c4ccc(N)nc4)cc3C2)ccc(S(C)(=O)=O)c1F`, which “inhibition” value is on record?
A: Its value is -0.37% (inactive).

Q: `CCOC(=O)NNc1ccc(N(CC)CC(C)O)nn1` (stereo not given) [cadralazine] was tested. Which “inhibition” value did it give?
A: The value was -1.93% (inactive).

Q: For `Cn1cc(-c2ccc3nnc(Sc4ccc5ncccc5c4)n3n2)cn1`, which “inhibition” value is on record?
A: Its value is -1.37% (inactive).

Q: Which “inhibition” value does the source give for `COc1ccccc1C(=O)Nc1cccc(NC(=O)c2cccc(C)c2)c1` here?
A: The value was 2.82% (inactive).

Q: How did the “inhibition” value turn out when `CCO[C@@H](Cc1ccc(OCCc2ccc(OS(C)(=O)=O)cc2)cc1)C(=O)O` [tesaglitazar] was run?
A: Its value is 0.15% (inactive).

Q: `CC1=C(/C=C/C(=C/C=C/C(C)=C/C(=O)O)c2ccc(C)cc2)C(C)(C)CCC1` was tested. Which “inhibition” value did it give?
A: Its value is 1% (inactive).

Q: For `CS(=O)(=O)n1cc2c(n1)CN([C@H]1CO[C@H](c3cc(F)ccc3F)[C@@H](N)C1)C2` [omarigliptin], which “inhibition” value is on record?
A: The value was 0.23% (inactive).

Q: Which “inhibition” value does the source give for `O=C(O)c1nn(Cc2ccc(Cl)cc2Cl)c2ccccc12` [lonidamine] here?
A: The value was 0.81% (inactive).

Q: `Cc1nc(-c2ccc(OCC(C)C)c(C#N)c2)sc1C(=O)O` [febuxostat] was tested. Which “inhibition” value did it give?
A: The value was -0.43% (inactive).

Q: With `CCCC[C@H]1OC(=O)c2ccccc21` [butylphthalide] as the molecule, how does the “inhibition” value read?
A: Its value is -0.12% (inactive).

Q: For `CCN(CC)CCCCNc1ncc2cc(-c3cc(OC)cc(OC)c3)c(NC(=O)NC(C)(C)C)nc2n1`, which “inhibition” value is on record?
A: The value was -0.45% (inactive).

Q: Which “inhibition” value does the source give for `C[C@H](Cc1ccc(O)c(O)c1)[C@@H](C)Cc1ccc(O)c(O)c1` [masoprocol] here?
A: The value was 2.75% (inactive).

Q: How did the “inhibition” value turn out when `CN=C(N)NCCC[C@H](N)C(=O)O` [L-monomethylarginine] was run?
A: Its value is 0.7% (inactive).

Q: With `O=C(Oc1ccccc1)c1ccccc1O` [phenyl-salicylate] as the molecule, how does the “inhibition” value read?
A: Its value is -0.85% (inactive).

Q: `Cc1nnc2ccc(-c3cccc(C(F)(F)F)c3)nn12` was tested. Which “inhibition” value did it give?
A: Its value is 2.78% (inactive).

Q: For `C=CC(=O)Nc1cccc(Nc2nc(Nc3ccc(N4CCN(C(C)=O)CC4)cc3OC)ncc2C(F)(F)F)c1` [rociletinib], which “inhibition” value is on record?
A: The value was -0.14% (inactive).

Q: How did the “inhibition” value turn out when `CC(C)[C@H](O)C(=O)N[C@@H](C)C(=O)N[C@@H]1C(=O)N(C)CCc2ccccc21` [semagacestat] was run?
A: The value was -1.88% (inactive).
